According to the supplement of paper PMC10011410:
± gives the standard deviation of the averaged measurements.

Tested on: AmpC beta-lactamase (E. coli)
Experiment: AmpC inhibition relative to DMSO; higher = more inhibition
Description: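 Aggregation counter-screen: inhibition of E. coli AmpC beta-lactamase (5 nM, nitrocefin substrate, 50 mM sodium phosphate pH 7.0, RT, 5 min) by KAT inhibitors at 4, 11, 33 and 100 uM, with or without 0.01% Triton X-100. Percent inhibition is relative to DMSO controls. Four technical replicates.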

[1] = 4 µM, detergent: 0.01% Triton X-100
[2] = 11 µM, detergent: 0.01% Triton X-100
[3] = 33 µM, detergent: 0.01% Triton X-100
[4] = 100 µM, detergent: 0.01% Triton X-100
[5] = 100 µM, detergent: no detergent

SMILES | AmpC inhibition [1] | AmpC inhibition (4 µM, detergent: no detergent) | AmpC inhibition [2] | AmpC inhibition (11 µM, detergent: no detergent) | AmpC inhibition [3] | AmpC inhibition (33 µM, detergent: no detergent) | AmpC inhibition [4] | AmpC inhibition [5]
O=C(OCC)/C(C(OCC)=O)=C\CCCCCCCCCCCCCC | 5.31 ± 3.4% | -0.349 ± 2.3% | 1.25 ± 19% | 41.5 ± 10% | 6.47 ± 3.7% | 50.3 ± 16% | 1.39 ± 4.3% | 86.8 ± 6.6%
CCCCCCCCCCCCCCCc1cccc(O)c1C(=O)O | 6.97 ± 5.3% | 25.7 ± 18% | 6.87 ± 8.5% | 97.15 ± 0.48% | 5.05 ± 6.1% | 100 ± 3.9% | 7.84 ± 4% | 99.49 ± 0.71%
O=C(O[C@@H]1Cc2c(O)cc(O)cc2O[C@@H]1c1cc(O)c(O)c(O)c1)c1cc(O)c(O)c(O)c1 | 9.27 ± 1.3% | 11.2 ± 18% | 4.89 ± 2% | 16 ± 3.1% | 4.57 ± 1.2% | 19.6 ± 14% | 1.23 ± 6.1% | 30.2 ± 1.1%
CC1(C)CCC2=C(O1)c1ccccc1C(=O)C2=O | 10.1 ± 3.2% | 0.565 ± 6.8% | 2.63 ± 1.6% | -4.82 ± 5.1% | 6.33 ± 3.7% | -16.2 ± 7.7% | -0.871 ± 3.1% | 4.94 ± 2%
CC(Cc1ccc(O)c(O)c1)C(C)Cc1ccc(O)c(O)c1 (stereo not given) | 0.262 ± 1.6% | 2.98 ± 9.9% | -1.09 ± 14% | 23.2 ± 4% | 1.16 ± 12% | 47.4 ± 7.5% | -4.88 ± 5.5% | 86 ± 2.8%
